Only some compounds are listed: those with a hit (about 19% of all), similar ones and a draw of the others.
TGFb SMAD3 inh = inhibitors of TGF-b signaling | HepG2 CAGA-GFP TGF-b/SMAD3 reporter, GFP fluorescence, 18 h; TGF-beta stimulated, 500 pg/mL final | Potency, µM (doses to about 46.1 µM), for inactives: top-dose activity, negative = inhibition, usual class: inhibitors | 1.2% of 410,000 active; also: potency is read from the fitted curve at half-maximal effect; % is scaled to controls: 0 for no effect and ±100 for the full control effect; nearly all actives have a fitted effect of over 65% in size
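Smad-responsive CAGA-GFP expression was quantified in HEPG2 cells exposed to compounds and 500 pg/mL final TGF-beta for 18 h at 37 degrees C; unstimulated wells defined full inhibition.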
TDP1 cell noCPT = qHTS for Inhibitors of human tyrosyl-DNA phosphodiesterase 1 (TDP1): qHTS in cells in absence of CPT | DT40 Tdp1-/- hTDP1 cells, no CPT, ATP luminescence, 48 h | Potency, µM (highest dose often 46.2 µM), for the others: top-dose activity change, negative = growth inhibition, actives largely listed as inhibitors | AID 686978, 2013 | 15% of 420,000 active; also: potency is read from the fitted curve at half-maximal effect; % is scaled to controls: 0 for no effect and ±100 for the full control effect; nearly all actives have a fitted effect of over 55% in size
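Seeded 400 DT40-hTDP1 cells/well (vehicle DMSO, no 20 nM CPT); pinned compounds; ≥48 hr at 37 °C; CellTiter-Glo luminescence as viability measure.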
TDP1 block = blocks human tyrosyl-DNA phosphodiesterase 1; 0.28% of 350,000 active; Q9NUW8; recombinant TDP1, AlphaScreen DNA substrate cleavage; Potency, µM (titrated, usually from 130 µM), inactives show at the highest dose activity change, negative = inhibition, usual class: inhibitors; AID 485290; also: potency is read from the fitted curve at half-maximal effect; % is scaled to controls: 0 for no effect and ±100 for the full control effect; nearly all actives have a fitted effect of over 40% in size
Target sequence (Q9NUW8 whole entry, looked up): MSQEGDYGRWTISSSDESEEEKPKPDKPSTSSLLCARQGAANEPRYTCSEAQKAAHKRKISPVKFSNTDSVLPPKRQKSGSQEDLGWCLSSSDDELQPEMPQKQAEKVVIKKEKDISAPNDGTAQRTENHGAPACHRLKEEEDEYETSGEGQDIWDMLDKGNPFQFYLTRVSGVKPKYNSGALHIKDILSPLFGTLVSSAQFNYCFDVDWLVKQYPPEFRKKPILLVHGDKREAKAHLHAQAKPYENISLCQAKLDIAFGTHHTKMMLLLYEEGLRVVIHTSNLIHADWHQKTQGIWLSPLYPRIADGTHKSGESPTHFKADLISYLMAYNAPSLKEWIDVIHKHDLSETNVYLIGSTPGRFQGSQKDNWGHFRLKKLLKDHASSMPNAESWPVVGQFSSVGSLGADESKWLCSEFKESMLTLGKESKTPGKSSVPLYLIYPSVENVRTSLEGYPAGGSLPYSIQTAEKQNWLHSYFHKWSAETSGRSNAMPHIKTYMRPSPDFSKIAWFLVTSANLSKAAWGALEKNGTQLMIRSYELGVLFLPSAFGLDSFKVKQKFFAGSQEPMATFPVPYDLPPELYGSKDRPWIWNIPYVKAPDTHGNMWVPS
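Signal: AlphaScreen proximity between streptavidin donor and anti-FITC acceptor beads on intact substrate. Reaction: Tdp1 1 nM, substrate 15 nM final, 5 min RT after 15 min compound preincubation.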
IL-1B inflam inh = inhibitors of inflammasome signaling (IL-1 beta secretion). THP-1 LPS/ATP IL-1B secretion, AlphaLISA, 16 h; hits give low values. activity change, % at 57.5 µM. 4.7% of 360,000 active. AID 743279; in the data active = activity change below about -50%; inconclusive = mostly about -30% to -49%; also: % is scaled to controls: 0 for no effect and ±100 for the full control effect
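THP-1 cells pretreated 1 hr with compounds (up to 57.5 uM final), then stimulated with LPS (250 ng/mL final) plus ATP (1.25 mM final); secreted IL-1B measured by AlphaLISA after 16 hr, decreased signal indicating inhibition.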
TDP1 cell CPT = DT40-hTDP1 cell growth loss with CPT; 12% of 420,000 active; Potency, µM (highest dose often 46.2 µM), without a hit: at the top dose activity change, negative = growth inhibition, most hits filed as inhibitors; chicken DT40 Tdp1-/-;hTDP1 cells + 20 nM CPT, ATP luminescence, 48 h; also: potency is read from the fitted curve at half-maximal effect; % is scaled to controls: 0 for no effect and ±100 for the full control effect; nearly all actives have a fitted effect of over 55% in size
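Chicken DT40 Tdp1-/- cells stably complemented with human TDP1 were seeded at 400 cells/well in medium containing 20 nM camptothecin, exposed to pin-transferred compounds, and grown at 37 °C for at least 48 hr. Viability was read as ATP luminescence.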
HepG2 tox = HepG2 cytotoxicity, counter-screen for TGF-b inhibitors. HepG2 CAGA-GFP viability, ATP luminescence, 18 h. Potency, µM (top dose mostly 46.1 µM), for inactives: top-dose activity change, negative = cytotoxicity, actives largely listed as cytotoxic. 0.76% of 410,000 active; also: potency is read from the fitted curve at half-maximal effect
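HepG2 CAGA-GFP cells (1000/well, DMEM with 1% FBS) received compound, then TGF-beta at 500 pg/mL final, and were incubated 18 hours at 37 degrees C. Viability was read by CellTiter-Glo luminescence. Media-only wells were set as complete cell-killing and DMSO as no toxicity.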
Starred values were filed as active, the others as inactive; ? = inconclusive; · = no result given; [ ] = remark or other dose. Unless noted, calls follow the shape of the dose curve; as a rule, active = well fitted curve in the direction sought with a large enough effect; inconclusive = small, poorly fitted or top-dose-only effect, or another doubt; inactive = no such curve, though single readings can be large; an effect the other way counts as inactive or inconclusive.

SMILES	TGFb SMAD3 inh	TDP1 cell noCPT	TDP1 block	IL-1B inflam inh	TDP1 cell CPT	HepG2 tox
CCCc1nc2c3ccccc3ccn2c1CC(C)(C)C	?	20.6µM*	·	0.0	9.2µM*	-16.7%
O=C(Oc1ccc(N(C(=O)c2ccncc2)S(=O)(=O)c2cccs2)cc1)c1ccncc1	11.2%	?	4.9%	-9.0	-28.5%	12.4%
Cc1cc(=O)oc2cc(OCC(=O)N3CC(C)OC(C)C3)ccc12 (configuration not stated)	-0.6%	-23.3%	1.4%	6.4	-7.0%	0.1%
CCn1c(=N)n(CC(O)c2ccccc2)c2ccccc21 (configuration not stated)	-1.1%	-28.0%	-1.0%	-5.3	-8.8%	-19.4%
Cc1nn2c(=O)cc(COC(=O)c3ccccc3NC(=O)C(C)C)nc2s1	-0.1%	11.6µM*	3.8%	·	?	-2.0%
COc1ccccc1/C=C/C(=O)Nc1cccc(S(=O)(=O)NC2=NCCCCC2)c1	-25.5%	?	2.7%	-57.1*	?	-4.5%
COc1ccc(C(=O)Nc2ccc(Cl)cc2F)cc1S(=O)(=O)N1CCCC1	-18.0%	-22.3%	-0.3%[56.1 µM]	-1.0	-15.1%	4.0%
Cc1c(C(=O)NCc2ccc3c(c2)OCO3)sc(=O)n1Cc1ccc(S(=O)(=O)N(C)C)cc1	-26.9%	16.4µM*	·	-24.9	?	-1.0%
CS(=O)(=O)Nc1cccc(C2=NN(C(=O)c3cccc([N+](=O)[O-])c3)C(c3cccs3)C2)c1 (configuration not stated)	-23.6%	?	·	?	?	-26.2%
CCN(CC(=O)Nc1ccccc1OC)C(=O)COc1ccc(C#N)cc1	13.9%	2.7%	·	0.0	1.9%	-46.1%
O=C(CSc1nc2ccccc2c(=O)[nH]1)N1CCCCC1	4.9%	0.5%	2.0%	13.1	-25.0%	-3.7%
N#C/C(=C\c1c[nH]c2ccc(Br)cc12)c1ccccn1	?	20.6µM*	·	-84.1*	?	-90.5%
COCCCN1C(=O)C2C(C(=O)Nc3cccc(Cl)c3)C3C=CC2(O3)C1C(=O)NC1CCCCC1 (configuration not stated)	-21.5%	-0.2%	2.7%	9.8	1.6%	-2.6%
N#CC12COC3(CCCCC3C1(C#N)C#N)OC2=N (configuration not stated)	15.7%	2.59µM*	·	-20.6	2.31µM*	-15.1%
CC(=O)Nc1ccc(S(=O)(=O)N2CCN(C(=O)c3ncoc3-c3ccccc3)CC2)cc1	7.1%	11.6µM*	4.6%	14.0	?	1.1%
CCCOc1cccc(C(=O)Nc2ccc(-c3nc4ccccc4o3)cc2)c1	-4.4%	13µM*	0.4%[12.3 µM]	·	?	-3.9%
COC(=O)c1ccc(-c2csc(NC(=O)C3=COCCO3)n2)cc1	-9.6%	-13.1%	·	-13.6	-14.5%	-38.2%
O=C(Cn1c(=O)n(-c2ccccc2)c(=O)c2c3c(sc21)CCCC3)Nc1cccc(F)c1	-5.4%	-26.4%	-0.9%	·	?	0.3%
COc1ccc2cc(CNc3ccc(C)cc3)c(=O)n(CC(=O)Nc3cccc(C(F)(F)F)c3)c2c1	-0.1%	·	2.8%	·	·	-26.2%
CC(C)[C@H](NC(=O)c1c(F)cccc1F)C(=O)N1CCN(c2ccc(F)cc2)CC1	-8.9%	20.6µM*	9.0%	-9.8	?	-12.0%
Cc1cccc(N2CCN(C(=O)C3CCN(S(=O)(=O)c4cccnc4)CC3)CC2)c1C	-3.8%	16.4µM*	1.3%	21.3	18.4µM*	-14.9%
O=C(CC1(O)C(=O)Nc2ccccc21)c1ccc2c(c1)OCO2 (configuration not stated)	-0.5%	-16.1%	4.7%	0.1	-11.5%	-1.3%
CC(C)C[C@@H](CC(=O)N[C@@H](CCC(=O)O)CC(=O)O)NC(=O)[C@@H]1CNCC[C@H]1NC(=O)C[C@H](CCCN)NC(=O)C[C@H](Cc1ccccc1)NC(=O)[C@@H]1CNCC[C@H]1N	·	·	-1.2%	·	·	·
CS(=O)(=O)N1CC2CCCN2c2ccc(C(F)(F)F)cc21 (configuration not stated)	-2.4%	-25.7%	-2.7%	-8.6	-5.3%	0.2%
CCCCNC(=O)c1nc(C2CCN(S(=O)(=O)c3cccc(C(F)(F)F)c3)CC2)oc1-c1ccccc1	?	8.2µM*	·	13.0	9.2µM*	-65.0%
SMILES	TGFb SMAD3 inh	TDP1 cell noCPT	TDP1 block	IL-1B inflam inh	TDP1 cell CPT	HepG2 tox
Cc1c(C(=O)NCc2cccc(C(F)(F)F)c2)sc(=O)n1Cc1ccc(S(=O)(=O)N(C)C)cc1	-22.5%	?	·	?	20.6µM*	-12.5%
COc1ccc(C=C(c2nc3ccccc3s2)c2nc3ccccc3s2)cc1O	0.0%	20.6µM*	14.1%	-97.8*	?	-29.4%
c1ccc2c(-c3nc4ccccc4[nH]3)cccc2c1	-7.1%	4.61µM*	·	34.9	9.2µM*	-6.1%
COc1ccc(C)cc1NC(=O)N1CCCn2nc(C)cc21	-12.4%	-28.5%	-5.3%	·	?	5.0%
CCN(CC)S(=O)(=O)c1cccc(C(=O)N/N=C/c2ccc([N+](=O)[O-])o2)c1	?	?	-2.7%	-89.5*	20.6µM*	-34.9%
N=C(N)c1ccc(OCCCCCOc2ccc(C(=N)N)cc2)cc1 (tested in a mixture with another compound)	·	·	12.8%[56.1 µM]	·	·	·
Cc1c(Cl)cccc1NC(=O)CSCC(N)=O	19.2%	-5.0%	-2.2%	21.9	-2.2%	-6.0%
C=C(C)COc1ccc(-c2nc(N)ncc2Oc2ccccc2OC)c(O)c1	?	?	6.1%	-61.6*	?	-103.5%
COCCNC(=O)CCCn1c(=O)[nH]c2ccsc2c1=O	0.1%	-9.4%	8.8%	·	-1.0%	-21.1%
COc1cc(C(CCN2CCCC(C)C2)c2c(OC)cc(OC)c3c(-c4ccccc4)cc(=O)oc23)cc(OC)c1OC (configuration not stated)	-6.0%	18.4µM*	6.2%	-9.7	?	-4.5%
CCOC(=O)C[C@H]1c2ccccc2S(=O)(=O)N1Cc1cccc(C(F)(F)F)c1	-17.9%	12.6µM*	·	22.6	?	-21.8%
CCOc1ccc(NC(=O)CSC2=NCCN2)cc1	3.9%	-29.7%	-2.8%	-11.8	?	-4.8%
CC(C)Cn1c(C(C)C)nc([N+](=O)[O-])c1S(=O)(=O)c1ccc(F)cc1	?	3.26µM*	3.4%	-89.2*	2.31µM*	-43.7%
CC(C)(C)c1ccc(C(=O)N2CCC2(C)C(=O)NCc2cccc3ccccc23)cc1 (configuration not stated)	?	-95.8%	·	0.0	18.4µM*	-37.8%
Cc1cc(Cl)ccc1OCC(=O)OCC(=O)NC1CCS(=O)(=O)C1 (configuration not stated)	9.2%	14.1%	1.2%	6.4	-0.4%	6.7%
CC(C)n1c(NCc2ccccc2O)nc2ccccc21	-14.7%	-28.7%	·	-16.1	4.1%	-18.1%
CCCOc1ccc(C2c3c(-c4ccccc4O)n[nH]c3C(=O)N2CCCOCC)cc1OCC (configuration not stated)	?	?	11.6%	·	23.1µM*	-41.0%
